Experimental data taken from the supplement of paper PMC3545927.
Some of the results follow. The hit rate among all sequences tested is not known here.

Molecular target: furin, P09958
Assay: furin cleavage Z-score vs untreated control; higher = more cleavage, active = 3.5 or more, inactive = 1 or less, 8 variable residues between constant flanks
Procedure: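 Multiplexed peptide-cDNA fusion cleavage assay. 8-mer variable peptides flanked by constant Cys-Ala (N-term) and Ala-Gly-Asn-Ala-Ser-Ala-Ser-Ala (C-term) and conjugated to a cDNA oligonucleotide were bead-immobilised via the N-terminus. They were treated with purified furin at a 1:10 enzyme:substrate ratio in 50 mM HEPES pH 7.5, 1 mM CaCl2, 100 mM NaCl for 7.5, 15 or 30 min. Released cDNA was counted by next-generation sequencing, and log counts versus no-furin controls were lowess-adjusted and converted to robust Z-scores.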

Chain of furin, P09958 (P09958 whole entry): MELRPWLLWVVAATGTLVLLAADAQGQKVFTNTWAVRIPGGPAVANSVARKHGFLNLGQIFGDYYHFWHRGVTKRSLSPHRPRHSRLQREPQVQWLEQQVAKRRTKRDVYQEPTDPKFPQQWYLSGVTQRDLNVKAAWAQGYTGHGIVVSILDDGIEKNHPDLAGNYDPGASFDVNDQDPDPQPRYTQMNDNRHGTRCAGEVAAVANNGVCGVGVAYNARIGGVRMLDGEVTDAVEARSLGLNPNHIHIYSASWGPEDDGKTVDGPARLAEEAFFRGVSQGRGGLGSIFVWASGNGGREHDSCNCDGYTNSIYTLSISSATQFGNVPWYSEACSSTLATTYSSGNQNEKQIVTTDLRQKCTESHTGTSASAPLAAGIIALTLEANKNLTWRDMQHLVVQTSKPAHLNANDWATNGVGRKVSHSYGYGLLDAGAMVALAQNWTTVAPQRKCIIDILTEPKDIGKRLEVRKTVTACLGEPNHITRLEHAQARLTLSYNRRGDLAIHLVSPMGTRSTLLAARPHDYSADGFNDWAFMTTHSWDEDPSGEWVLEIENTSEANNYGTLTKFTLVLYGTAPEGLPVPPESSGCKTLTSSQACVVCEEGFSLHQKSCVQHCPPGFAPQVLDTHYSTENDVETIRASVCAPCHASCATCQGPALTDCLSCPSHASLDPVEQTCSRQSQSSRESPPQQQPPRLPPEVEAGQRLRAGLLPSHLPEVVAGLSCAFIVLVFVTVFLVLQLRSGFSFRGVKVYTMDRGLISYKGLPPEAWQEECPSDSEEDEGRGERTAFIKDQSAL

CAGFLRKRREAGNASASA [FS-426]
furin cleavage Z-score (7.5 min): 11.1 (active)
furin cleavage Z-score (15 min): 11.2 (active)
furin cleavage Z-score (30 min): 8.58 (active)

CAYPKRSAGEAGNASASA [FS-2117]
furin cleavage Z-score (7.5 min): -0.54 (inactive)
furin cleavage Z-score (15 min): -0.564 (inactive)
furin cleavage Z-score (30 min): 0.202 (inactive)

CAPPRRQRRGAGNASASA [FS-1050]
furin cleavage Z-score (7.5 min): 0.924 (inactive)
furin cleavage Z-score (15 min): 0.828 (inactive)
furin cleavage Z-score (30 min): 1.23

CATKNRQRRGAGNASASA [FS-1094]
furin cleavage Z-score (7.5 min): 6.87 (active)
furin cleavage Z-score (15 min): 7.34 (active)
furin cleavage Z-score (30 min): 5.71 (active)

CANCLRQRRGAGNASASA [FS-465]
furin cleavage Z-score (7.5 min): -0.759 (inactive)
furin cleavage Z-score (15 min): -0.337 (inactive)
furin cleavage Z-score (30 min): -0.511 (inactive)

CAKWLRFIRGAGNASASA [FS-1022]
furin cleavage Z-score (7.5 min): 2.09
furin cleavage Z-score (15 min): 0.354 (inactive)
furin cleavage Z-score (30 min): 3.09

CALNNRQIRGAGNASASA [FS-1136]
furin cleavage Z-score (7.5 min): 3.62 (active)
furin cleavage Z-score (15 min): 5.07 (active)
furin cleavage Z-score (30 min): 5.04 (active)

CAWQRRQRRGAGNASASA [FS-896]
furin cleavage Z-score (7.5 min): 6 (active)
furin cleavage Z-score (15 min): 6.49 (active)
furin cleavage Z-score (30 min): 5.96 (active)

CADGNRQVRGAGNASASA [FS-981]
furin cleavage Z-score (7.5 min): 0.00638 (inactive)
furin cleavage Z-score (15 min): -1.04 (inactive)
furin cleavage Z-score (30 min): 0.17 (inactive)

CAMVVTSTWVAGNASASA [HC2146]
furin cleavage Z-score (7.5 min): -1.12 (inactive)
furin cleavage Z-score (15 min): -1.84 (inactive)
furin cleavage Z-score (30 min): -2.22 (inactive)

CAIGTVLDQAAGNASASA [HC825]
furin cleavage Z-score (7.5 min): -1.51 (inactive)
furin cleavage Z-score (15 min): -1.57 (inactive)
furin cleavage Z-score (30 min): -0.129 (inactive)

CARRKRDWVIAGNASASA [FS-2778]
furin cleavage Z-score (7.5 min): 3.18
furin cleavage Z-score (15 min): 5.46 (active)
furin cleavage Z-score (30 min): 8.57 (active)

CARQKKGVVPAGNASASA [FS-2749]
furin cleavage Z-score (7.5 min): 0.952 (inactive)
furin cleavage Z-score (15 min): -0.837 (inactive)
furin cleavage Z-score (30 min): -1.72 (inactive)

CARSKRRWVIAGNASASA [FS-2812]
furin cleavage Z-score (7.5 min): -0.553 (inactive)
furin cleavage Z-score (15 min): -0.688 (inactive)
furin cleavage Z-score (30 min): 0.146 (inactive)

CARQKRDPAFAGNASASA [FS-2289]
furin cleavage Z-score (7.5 min): 2.9
furin cleavage Z-score (15 min): 3.65 (active)
furin cleavage Z-score (30 min): 5.36 (active)

CARHKRLSYQAGNASASA [FS-3255]
furin cleavage Z-score (7.5 min): -1.36 (inactive)
furin cleavage Z-score (15 min): -0.609 (inactive)
furin cleavage Z-score (30 min): 1.23

CARQKRDWIWAGNASASA [FS-2751]
furin cleavage Z-score (7.5 min): 3.51 (active)
furin cleavage Z-score (15 min): 5.26 (active)
furin cleavage Z-score (30 min): 8.38 (active)

CARQKRGWMWAGNASASA [FS-2169]
furin cleavage Z-score (7.5 min): -0.547 (inactive)
furin cleavage Z-score (15 min): 2.65
furin cleavage Z-score (30 min): 3

CARRCRASGVAGNASASA [HC1509]
furin cleavage Z-score (7.5 min): -1.17 (inactive)
furin cleavage Z-score (15 min): -0.493 (inactive)
furin cleavage Z-score (30 min): -0.69 (inactive)

CARHKRQSGVAGNASASA [FS-2211]
furin cleavage Z-score (7.5 min): 5.97 (active)
furin cleavage Z-score (15 min): 7.29 (active)
furin cleavage Z-score (30 min): 6.66 (active)

CACLEVVTSTAGNASASA [HC2280]
furin cleavage Z-score (7.5 min): -1.07 (inactive)
furin cleavage Z-score (15 min): -0.98 (inactive)
furin cleavage Z-score (30 min): 0.458 (inactive)

CAARLLARGGAGNASASA [HC1625]
furin cleavage Z-score (7.5 min): -1.06 (inactive)
furin cleavage Z-score (15 min): -1.7 (inactive)
furin cleavage Z-score (30 min): -0.871 (inactive)

CAQTASRQAEAGNASASA [HC1029]
furin cleavage Z-score (7.5 min): 1.23
furin cleavage Z-score (15 min): 0.0169 (inactive)
furin cleavage Z-score (30 min): -0.455 (inactive)

CAGVRTITTGAGNASASA [HC801]
furin cleavage Z-score (7.5 min): 0.457 (inactive)
furin cleavage Z-score (15 min): -0.157 (inactive)
furin cleavage Z-score (30 min): -1.39 (inactive)

CASTPCSIHLAGNASASA [HC2524]
furin cleavage Z-score (7.5 min): -0.158 (inactive)
furin cleavage Z-score (15 min): 0.385 (inactive)
furin cleavage Z-score (30 min): 1.12

CATAPCSGSWAGNASASA [HC1843]
furin cleavage Z-score (7.5 min): -0.496 (inactive)
furin cleavage Z-score (15 min): -0.615 (inactive)
furin cleavage Z-score (30 min): -1.22 (inactive)

CARQKRDWVIAGNASASA [FS-2586]
furin cleavage Z-score (7.5 min): 2.07
furin cleavage Z-score (15 min): 4.34 (active)
furin cleavage Z-score (30 min): 6.74 (active)

CARQKRDTTHAGNASASA [FS-2750]
furin cleavage Z-score (7.5 min): 12.5 (active)
furin cleavage Z-score (15 min): 13.1 (active)
furin cleavage Z-score (30 min): 9.68 (active)

CARYSRGVLSAGNASASA [FS-2113]
furin cleavage Z-score (7.5 min): 0.374 (inactive)
furin cleavage Z-score (15 min): 0.104 (inactive)
furin cleavage Z-score (30 min): 0.696 (inactive)

CARHKRDWVVAGNASASA [FS-2677]
furin cleavage Z-score (7.5 min): 4.03 (active)
furin cleavage Z-score (15 min): 1.73
furin cleavage Z-score (30 min): 8.28 (active)

CARQKRFVLSAGNASASA [FS-2444]
furin cleavage Z-score (7.5 min): 4.98 (active)
furin cleavage Z-score (15 min): 5.66 (active)
furin cleavage Z-score (30 min): 7.27 (active)

CARHERDAGVAGNASASA [FS-1822]
furin cleavage Z-score (7.5 min): 0.322 (inactive)
furin cleavage Z-score (15 min): 0.612 (inactive)
furin cleavage Z-score (30 min): -0.236 (inactive)

CARQKRFVLSAGNASASA [FU6]
furin cleavage Z-score (7.5 min): 5.85 (active)
furin cleavage Z-score (15 min): 4.21 (active)
furin cleavage Z-score (30 min): 6.95 (active)

CARQKRLFCRAGNASASA [FS-2755]
furin cleavage Z-score (7.5 min): -1.26 (inactive)
furin cleavage Z-score (15 min): 0.165 (inactive)
furin cleavage Z-score (30 min): 0.958 (inactive)

CALSGWFTAGAGNASASA [HC1644]
furin cleavage Z-score (7.5 min): -0.277 (inactive)
furin cleavage Z-score (15 min): -0.506 (inactive)
furin cleavage Z-score (30 min): -1.36 (inactive)

CAFLVGQLFTAGNASASA [HC303]
furin cleavage Z-score (7.5 min): -0.568 (inactive)
furin cleavage Z-score (15 min): -0.266 (inactive)
furin cleavage Z-score (30 min): 0.343 (inactive)

CASGDVVVVAAGNASASA [HC875]
furin cleavage Z-score (7.5 min): -0.568 (inactive)
furin cleavage Z-score (15 min): -1.7 (inactive)
furin cleavage Z-score (30 min): 1.07

CAMEECSYHLAGNASASA [HC1729]
furin cleavage Z-score (7.5 min): -0.21 (inactive)
furin cleavage Z-score (15 min): -0.538 (inactive)
furin cleavage Z-score (30 min): -0.509 (inactive)

CAAPRSSMSNAGNASASA [TR10]
furin cleavage Z-score (7.5 min): -0.848 (inactive)
furin cleavage Z-score (15 min): -0.0583 (inactive)
furin cleavage Z-score (30 min): -0.668 (inactive)

CARQKRDANSAGNASASA [FS-2506]
furin cleavage Z-score (7.5 min): 10.9 (active)
furin cleavage Z-score (15 min): 12 (active)
furin cleavage Z-score (30 min): 11.1 (active)

CARQKKADEPAGNASASA [FS-3033]
furin cleavage Z-score (7.5 min): -0.414 (inactive)
furin cleavage Z-score (15 min): 0.374 (inactive)
furin cleavage Z-score (30 min): -1.07 (inactive)

CACQDHLEFWAGNASASA [HC936]
furin cleavage Z-score (7.5 min): -1.02 (inactive)
furin cleavage Z-score (15 min): -2.52 (inactive)
furin cleavage Z-score (30 min): -2.85 (inactive)

CAKPRRILRSAGNASASA [FS-1019]
furin cleavage Z-score (7.5 min): 6.74 (active)
furin cleavage Z-score (15 min): 4.42 (active)
furin cleavage Z-score (30 min): 5.71 (active)

CAKPRRRRKSAGNASASA [FS-1020]
furin cleavage Z-score (7.5 min): 5.69 (active)
furin cleavage Z-score (15 min): 7.66 (active)
furin cleavage Z-score (30 min): 7.17 (active)

CAKDGRRRKSAGNASASA [FS-446]
furin cleavage Z-score (7.5 min): 0.703 (inactive)
furin cleavage Z-score (15 min): 2.31
furin cleavage Z-score (30 min): 0.747 (inactive)

CAGVGRVLRSAGNASASA [FS-129]
furin cleavage Z-score (7.5 min): 7 (active)
furin cleavage Z-score (15 min): 7.17 (active)
furin cleavage Z-score (30 min): 7.2 (active)
